We go through 15 molecules from PubChem BioAssay (EPA / NIEHS).

Values joined by “and” are separate entries in the source; they are usually repeats but may differ in a detail not shown here. Identical values can stand only once. Inconclusive results are not listed. Active and inactive are the calls of the source. The calls were made as follows, unless noted: active = hit-call score of the fitted dose curve at least 0.9, where 1 is the maximum; inactive = score below 0.9.

For the first assay, the system named is SRY-box transcription factor 2 (SOX2) Protein Expression, Deisenroth Lab, SOX2 (gene 6657). Kind of assay: CCTE_Deisenroth_DEVTOX-GLR_Pluri_SOX2: CCTE's DevTox GLR-Pluri Assay Evaluation of SRY-box transcription factor 2 (SOX2) Protein Expression, Deisenroth Lab (AID 2284428). In a few lines:
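RUES2-GLR (human pluripotent), 48 h post-dosing, 2 exposures q24h, 1 nM–200 uM 10-pt. Fixed, nuclear dye, high-content imaging 5 fields/well. Endpoint: % SOX2+ cells (SOX2+/total count) vs 0.2% DMSO; n≥4.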
Regarding `CC(O)CO` (stereo not drawn), the call was inactive.

A word on the AC50: it is the concentration giving half of the maximal activity seen. Turning to `CC1=C(/C=C/C(C)=C/C=C/C(C)=C/C(=O)O)C(C)(C)CCC1`, the AC50 is 576 nM (active).

Take `C[C@@H]1C[C@H]2[C@@H]3CCC4=CC(=O)C=C[C@]4(C)[C@@]3(F)[C@@H](O)C[C@]2(C)[C@@]1(O)C(=O)COP(=O)(O)O`: the result was inactive.

For a further assay, the system named is Brachyury (BRA) Protein Expression, Deisenroth Lab, TBXT (gene 6862). Kind of assay: CCTE_Deisenroth_DEVTOX-GLR_Pluri_BRA: CCTE's DevTox GLR-Pluri Assay Evaluation of Brachyury (BRA) Protein Expression, Deisenroth Lab (AID 2284429; active = hit-call score of the fitted dose curve at least 0.9, where 1 is the maximum). The method in brief: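 Mesoderm readout after 48 h differentiation of human RUES2-GLR cells, dosed twice (24-h intervals) at 1 nM - 200 uM. BRA+ frequency from fluorescence imaging of fixed, nuclear-stained cells, DMSO-corrected.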
`CC(O)CO` (stereo not drawn): the outcome was inactive.

`CC1=C(/C=C/C(C)=C/C=C/C(C)=C/C(=O)O)C(C)(C)CCC1`: the AC50 is 12000 nM (active).

In the case of `C[C@@H]1C[C@H]2[C@@H]3CCC4=CC(=O)C=C[C@]4(C)[C@@]3(F)[C@@H](O)C[C@]2(C)[C@@]1(O)C(=O)COP(=O)(O)O`, the molecule was classed as inactive.

For the next assay, the system named is TTR (gene 7276). Nature of the assay: CCTE_GLTED_hTTR_0.125uM: CCTE's human Transthyretin (hTTR) Inhibition Assay, with 0.125uM TTR, Great Lakes Toxicology and Ecology Division (GLTED) Lab (AID 2284431).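 Also: hits lower the fluorescence signal relative to DMSO baseline.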 In a few lines:
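TTR 0.125uM + test chemical, 2 h; ANSA probe displacement; ex 380/em 475 fluorescence; signal loss vs DMSO control.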
Take `O=C(O)c1ccccc1C(c1ccc(O)cc1)c1ccc(O)cc1`: the AC50 is 3040 nM (active).

As for `CC[C@H](c1ccc(O)cc1)[C@@H](CC)c1ccc(O)cc1`, the AC50 was 132 nM (active).

On to `NC(=O)N(O)[C@@H]1C=C[C@H](Oc2cccc(Oc3ccc(F)cc3)c2)C1`, for which the AC50 was 439 nM (active).

Consider `NC(=O)N1C(=O)C(C(=O)c2cc(Cl)cs2)c2cc(F)c(Cl)cc21` (stereo not drawn), for which the half-maximal activity concentration (AC50) was 48.1 nM (active).

For `O=C(O)Cc1cc(I)c(Oc2cc(I)c(O)c(I)c2)c(I)c1`, the AC50 is 10.4 nM (active).

Turning to `ClC1=C(Cl)C(Cl)(Cl)C(Cl)=C1Cl`, the half-maximal activity concentration (AC50) is 7090 nM (active).

As for `CCCCCCCCC(=O)O`, the AC50 is 12400 nM (active).

With `CCCOC(=O)c1ccc(O)cc1`, the half-maximal activity concentration (AC50) is 5010 nM (active).

`CC(C)(C)c1ccc(O)c(C(C)(C)C)c1`: the concentration at half-maximal activity (AC50) was 9980 nM (active).

For the molecule `O=[N+]([O-])c1ccc(O)cc1`, the AC50 is 6.47 µM (active) and 8.54 µM (active).

For `CCCCCCCCCCCCc1ccccc1S(=O)(=O)O`, the AC50 is 890 nM (active).

Turning to `CCc1ccc(CCOc2ccc(CC3SC(=O)NC3=O)cc2)nc1` (stereo not drawn), the AC50 is 392 nM (active).
